Source: PubChem BioAssay (Tox21)
Unmarked numbers belong to inactive results. The source made the active and inactive calls. The call rests on the fitted dose curve; in most records, active means well fitted curve in the direction sought with a large enough effect in the repeat runs; inconclusive means weak or mixed curves; inactive means flat fitted curve, though single readings scatter.

Assay: qHTS assay to test for compound auto fluorescence at 535 nm (green) in HEK293 cells (AID 720680)
Conditions: green autofluorescence 485/535 nm; series mostly up to 91.3 µM
Text: U.S. Tox21 Program National Center for Advancing Translational Sciences [NCATS] NIH Chemical Genomics Center [NCGC] U.S. Environmental Protection Agency [EPA] National Institutes of Environmental Health Sciences [NIEHS] National Toxicology Program [NTP] U.S. Food and Drug Administration [FDA] Tox21 Assay Overview: Compound auto fluorescence often interferes with screening of the compound library against various biological targets and signaling pathways. Some of these compounds may have fluorophoric properties. Such properties may interfere with the assay outputs resulting in false positives and/or negatives. To decrease such complications and ensure the compound activities are relevant in terms of biological response, the Tox21 10K compound library was screened for auto fluorescence. From the fluorophores used as reporter signals in our screening assays, the auto fluorescence equivalencies of compounds against three fluorophores have been evaluated: Triamterene, Fluorescein and Rose Bengal sodium for blue, green and red fluorescence, respectively. The fluorescence intensities were measured using Excitation/Emission wavelengths at 405/460nm, 485/535nm and 540/590nm for blue, green and red labels, respectively. This assay includes the green fluorescence data.
Tox21 Assay Protocol Summary: 2,000 HEK293 cells in 5 uL of culture medium containing 10% dialyzed FBS per well were dispensed into black wall/clear bottom 1536-well plates using a Multidrop Combi Dispenser (Thermo Scientific). The assay plates were incubated for 4-5 hr at 37C to allow cell attachment to the well bottom, followed by the transfer of 23 nL compound or DMSO vehicle by a pintool work station (Kalypsys, San Diego, CA). After the assay plates were incubated overnight at 37C and 5% CO2, fluorescence intensities in the assay plates were measured by an Envision (PerkinElmer, Shelton, CT) plate reader using three labels for measuring blue, green and red fluorescence at […] 460, 535 and 590nm respectively.
On the % scale 0 is the no-effect control and ±100 the full control effect.

SMILES	outcome	fluorescence, % of fluorescein
N[C@@H]1C[C@H]1c1ccccc1	inactive	–
CCOc1cc(OP(=S)(OC)OC)nc(CC)n1	inactive	–
CC(C)(C)C(=O)C(Cl)Cl	inactive	–
NNCc1ccccc1	inactive	–
NC(=O)CS(=O)C(c1ccccc1)c1ccccc1 (stereo not given)	inactive	–
O=[N+]([O-])c1cccc(CCl)c1	inactive	–
N#CN	inactive	–
OP(O)c1ccccc1	inactive	–
[O-][Br+2]([O-])O	inactive	–
CCOC(=O)CC(SP(=S)(OC)OC)C(=O)OCC (stereo not given)	inactive	–
N#CN=C1SCCN1Cc1ccc(Cl)nc1	inactive	–
CCNc1nc(NCC)nc(SC)n1	inactive	–
CC(C)(O)C(Cl)(Cl)Cl	inactive	–
NC1(c2ccccc2)CCCCC1	inactive	–
CN(C)C(=O)Oc1cc(OC(=O)N(C)C)cc(C(O)CNC(C)(C)C)c1 (stereo not given)	–	0.102% [at 18.6 µM]
O=S1(=O)OCCO1	inactive	–
O=C(CCl)NCO	inactive	–
C[N+]1(C)CCCCC1	inactive	–
COC(=O)c1ccc(CBr)cc1	inactive	–
ClCC1CO1 (stereo not given)	inactive	–

SMILES	outcome	fluorescence, % of fluorescein
CC(C)(C)C(=O)Cl	inactive	–
CCC1(c2ccccc2)C(=O)N(COC)C(=O)N(COC)C1=O	inactive	–
COc1ccccc1OC	inactive	–
CCCCS(=O)(=O)Cl	inactive	–
CCN[C@H](C)Cc1cccc(C(F)(F)F)c1	inactive	–
CC(=O)CN(CC(C)=O)N=O	inactive	–
NNC(N)=O	inactive	–
CC(C)(C)c1cc(O)ccc1O	inactive	–
CC(O)CCl (stereo not given)	inactive	–
O=C1C2CC=CCC2C(=O)N1SC(Cl)(Cl)Cl (stereo not given)	inactive	–
COc1ccc2c(C(=O)c3ccc(Cl)cc3)c(C)n(CC(=O)O)c2c1	inactive	–
CN=CNc1ccc(C)cc1C	inactive	–
N#CC(Br)(Br)C(N)=O	inactive	–
COP(=O)(OC)O/C(C)=C/C(=O)N(C)C	inactive	–
COC(=O)[C@@H](N)CCCN/C(N)=N/[N+](=O)[O-]	inactive	–
Nc1c(Cl)c(F)nc(OCC(=O)O)c1Cl	inactive	–
CCN[C@@H](C)Cc1cccc(C(F)(F)F)c1	inactive	–
c1ccc2c(c1)CCNC2	inactive	–
CC[C@@H](CO)NC(=O)[C@@H]1C=C2c3cccc4[nH]cc(c34)C[C@H]2N(C)C1	inactive	–
CCCCCCC(=O)CCCCCC/C=C/C[C@@H](O)[C@H](O)[C@@](N)(CO)C(=O)O	inactive	–
